Assay outcomes deposited in PubChem by several laboratories.
Rows were chosen to be rich in hits. Some 2.5% of all compounds tested hit in one or more screens of this group.
GAA850 FXN act: frataxin GAA850 promoter activation. activation, % at 6 µM. actives 0.56% (n = 360,000). HEK293 lucGAA850 FXN promoter luciferase reporter, 24 h; percent of 10 µM SAHA response;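 active = activation above the average of all compounds screened plus 3 SD, cutoff fixed separately per campaign, cut at about 7.5% in these data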
EWS-Fli inh: blocks EWS/Fli oncoprotein-driven transcription. A673 NR0B1-luciferase reporter, viability-normalised. inhibition, % at 12.6 µM. AID 651661. actives 0.67% (n = 350,000);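 active = mean inhibition of at least 50% after viability correction, with every replicate also passing that limit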;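 note: firefly luciferase signal divided by Alamar Blue viability fluorescence both relative to DMSO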
PAX8 inh HTS: PAX8 transcriptional activity inhibition. AID 652154. inhibition, % at 12.6 µM. actives 1.2% (n = 360,000). RMG-I TPO-luciferase reporter, SteadyGlo, 24 h;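 active = mean replicate inhibition at least 60% with every replicate also reaching 60%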;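 note: luciferase light reporting Pax8 driven TPO promoter activity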
Env fusion inh: blocks HIV Env-driven cell-cell fusion | actives 1.1% (n = 360,000) | inhibition, % at 12.3 µM | HeLa-JRFL Env/CEM21 cell fusion, luciferase;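 active = mean replicate inhibition score of at least 50 and every replicate individually at or above 50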
CFTR F508del cor: correctors of CFTR F508del function in bronchial epithelial cells. CFBE cells, YFP halide quenching; stimulated with forskolin plus potentiator P3; % fluorescence drop versus neutral controls. activity (quench increase), % at 7.58 µM. actives 0.36% (n = 350,000). AID 720511;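 active = mean added fluorescence quench of at least 8% versus neutral control, with both replicates also reaching 8%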;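 note: cells transiently co-express mutant CFTR-F508del with the halide-sensitive YFP; corrector assay measuring rescue of mutant channel to the surface after 24 h compound exposure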
Numbers stand for hits; [ ] = another dose, or the depositor's remark.

CCCCCc1ccc(OCCC[n+]2ccccc2)c(CCCCC)c1 was read as GAA850 FXN act inactive, EWS-Fli inh inactive, PAX8 inh HTS 96, Env fusion inh inactive and CFTR F508del cor inconclusive.
`CCC(C)(C)NC(=O)c1cc(C(=O)OC)cc([N+](=O)[O-])c1` gave GAA850 FXN act inactive, PAX8 inh HTS inactive and Env fusion inh inactive.
`O=S(=O)(c1ccccc1)c1nc(-c2ccco2)oc1NCCN1CCOCC1` gave GAA850 FXN act inactive, EWS-Fli inh inactive and CFTR F508del cor inactive.
C[C@H](CO)N1C[C@H](C)[C@H](CN(C)Cc2ccc3c(c2)OCO3)OCCCC[C@H](C)Oc2ccc(NC(=O)Nc3ccc4c(c3)OCO4)cc2C1=O was read as EWS-Fli inh inactive, PAX8 inh HTS inactive, Env fusion inh 66.1[16.7 µM] and CFTR F508del cor inactive.
Screening CC(C)C#Cc1ccc2c(c1)O[C@H](CN(C)CC1CCOCC1)[C@@H](C)CN([C@@H](C)CO)S2(=O)=O returned EWS-Fli inh inactive, Env fusion inh inactive and CFTR F508del cor inactive.
Screening CCC(=O)N1C[C@@H](C)[C@@H](OC)CN(C)C(=O)c2cc(NC(=O)CC(F)(F)F)ccc2OC[C@H]1C returned EWS-Fli inh inactive, Env fusion inh inactive and CFTR F508del cor inactive.
Screening O=C(O)c1cccc(COc2ccc3c(c2)CCC3)c1 returned GAA850 FXN act inactive, EWS-Fli inh 88, PAX8 inh HTS 108, Env fusion inh 85 and CFTR F508del cor inactive.
`O=C(Nc1ccc(Cl)cc1)N[C@@H]1CC[C@H](CCNS(=O)(=O)c2ccccc2F)O[C@H]1CO` gave EWS-Fli inh inactive, PAX8 inh HTS inactive, Env fusion inh inactive and CFTR F508del cor inactive.
COC(=O)[C@]1(C)N[C@H](CN(C)S(=O)(=O)c2ccc(OC(F)(F)F)cc2)[C@@H]2C(=O)N(Cc3ccccc3)C(=O)[C@@H]21 was read as GAA850 FXN act inactive, EWS-Fli inh inactive, PAX8 inh HTS inactive, Env fusion inh 82 and CFTR F508del cor inactive.
CCNC(=O)[C@@H]1[C@@H](CO)[C@@H]2Cn3c(cccc3=O)[C@@H]2N1Cc1ccccc1Cl was read as EWS-Fli inh inactive, PAX8 inh HTS inactive and CFTR F508del cor inactive.
For Cn1c(-c2ccccc2)cc2onc(-c3ccccc3)c2c1=O the results were GAA850 FXN act inactive, EWS-Fli inh 80.7, PAX8 inh HTS inactive, Env fusion inh inactive and CFTR F508del cor inactive.
O=C(O)c1cccc(NC(=O)c2ccccc2)c1 was read as GAA850 FXN act inactive, EWS-Fli inh inactive, PAX8 inh HTS inactive, Env fusion inh inactive and CFTR F508del cor inactive.
O=C(NCC1CC1)[C@@H]1[C@@H](CO)[C@@H]2Cn3c(ccc(-c4ccccc4F)c3=O)[C@H]1N2Cc1cncnc1 was read as EWS-Fli inh inactive, PAX8 inh HTS inactive and CFTR F508del cor inactive.
`Cc1ccc(S(=O)(=O)NC(C)(C)CSc2nnc(Nc3ccccc3)s2)cc1` gave GAA850 FXN act inactive and Env fusion inh 58.
For CC1(C)CC(=O)c2sc(NC(=O)Cc3cccs3)nc2C1 the results were GAA850 FXN act inactive, PAX8 inh HTS inactive and Env fusion inh inactive.
For C[C@@H]1CN([C@H](C)CO)C(=O)c2cc(NS(=O)(=O)c3ccc(F)cc3)ccc2O[C@@H](C)CCCCO[C@H]1CN(C)S(=O)(=O)c1ccc(Cl)cc1 the results were EWS-Fli inh inactive, PAX8 inh HTS 98.4, Env fusion inh inactive and CFTR F508del cor inactive.
For Cc1ccc(-c2ccc3c(c2)O[C@@H](CN(C)Cc2ccccn2)[C@H](C)CN([C@H](C)CO)S3(=O)=O)cc1 the results were EWS-Fli inh 65.5, Env fusion inh inactive and CFTR F508del cor 16.1.
O=C(Nc1ccccc1Cl)N1CCCN(c2nc(-c3ccccc3)ns2)CC1 was read as GAA850 FXN act inactive, EWS-Fli inh inactive, PAX8 inh HTS inactive, Env fusion inh inactive and CFTR F508del cor inactive.
Screening C=C1CCC[C@]2(C)C[C@H]3OC(=O)C(CN4CCOCC4)[C@H]3C[C@@H]12 (some centres undefined) returned GAA850 FXN act inactive, EWS-Fli inh inactive, PAX8 inh HTS inactive, Env fusion inh inactive and CFTR F508del cor inactive.
O=C(C[C@H]1C[C@@H]2c3cc(NC(=O)Nc4ccc(C(F)(F)F)cc4)ccc3O[C@@H]2[C@H](CO)O1)NCc1ccccn1 was read as EWS-Fli inh inactive, PAX8 inh HTS inactive, Env fusion inh inactive and CFTR F508del cor inactive.
COc1cccc(-c2ccc3c(c2)[C@H]2[C@H](CCN2S(=O)(=O)c2ccc(F)cc2)[C@@H](CO)N3C)c1 was read as EWS-Fli inh inactive, PAX8 inh HTS 67 and CFTR F508del cor inactive.
Screening C[C@H]1CN([C@@H](C)CO)C(=O)c2cccc(NC(=O)Nc3cccc4ccccc34)c2O[C@@H]1CN(C)C(=O)Nc1ccc(C(F)(F)F)cc1 returned EWS-Fli inh inactive, PAX8 inh HTS 74, Env fusion inh inactive and CFTR F508del cor inactive.
Cc1cc(Cl)ccc1OCC(=O)OCC(=O)Nc1ccc(Cl)cn1 was read as GAA850 FXN act inactive, EWS-Fli inh inactive, PAX8 inh HTS inactive, Env fusion inh inactive and CFTR F508del cor inactive.
COc1cc(C2c3cc4c(cc3OC(NNC(N)=S)C2C)OCO4)cc(OC)c1OC (centres undefined) was read as GAA850 FXN act inactive, EWS-Fli inh 61.3, PAX8 inh HTS 85.2, Env fusion inh inactive and CFTR F508del cor inactive.
`COCCCNC(=S)N1CCN(c2nc(-c3ccc(F)cc3)cs2)CC1` gave GAA850 FXN act inactive, EWS-Fli inh inactive, PAX8 inh HTS inactive, Env fusion inh 108 and CFTR F508del cor inactive.
O=C(Nc1ccc(Cl)cc1)Nc1csc([N+](=O)[O-])c1 was read as GAA850 FXN act inactive, EWS-Fli inh inactive, PAX8 inh HTS 72.3, Env fusion inh inactive and CFTR F508del cor inactive.
For On1ccccc1=S the results were GAA850 FXN act inactive, EWS-Fli inh 52, PAX8 inh HTS 100, Env fusion inh inactive and CFTR F508del cor inactive.
Screening COc1ccc(-c2cnc3c(c2)C(=O)N([C@@H](C)CO)C[C@@H](C)[C@H](CN(C)C(=O)C2CCC2)O3)cc1 returned EWS-Fli inh inactive, Env fusion inh inactive and CFTR F508del cor inactive.
C[C@H]1CCCCO[C@@H](CN(C)Cc2ccccc2)[C@@H](C)CN([C@@H](C)CO)C(=O)c2cc(NC(=O)Nc3ccc4c(c3)OCO4)ccc2O1 was read as EWS-Fli inh inactive, PAX8 inh HTS inactive, Env fusion inh 56.7[16.7 µM] and CFTR F508del cor inactive.
For O=C(NC[C@@H]1N[C@@H](CO)[C@H]1c1ccc(-c2ccccc2F)cc1)c1ccccc1 the results were EWS-Fli inh inactive, PAX8 inh HTS inactive and CFTR F508del cor inactive.
Screening Cc1ccc(S(=O)(=O)N(C)C[C@H]2OCCCC[C@@H](C)Oc3ccc(NS(=O)(=O)c4ccc(F)cc4)cc3C(=O)N([C@@H](C)CO)C[C@H]2C)cc1 returned EWS-Fli inh inactive, PAX8 inh HTS 83, Env fusion inh inactive and CFTR F508del cor inactive.
`Cc1ccc(OC(=O)c2ccccc2)cc1C` gave GAA850 FXN act inactive, EWS-Fli inh inactive, PAX8 inh HTS inactive, Env fusion inh inactive and CFTR F508del cor inactive.
